Measured values: PubChem BioAssay (NCI)
Values joined by “and” are separate entries in the source; they are usually repeats but may differ in a detail not shown here. Equal entries are not always repeated. The panel holds about 83,000 compounds, 20% with a hit somewhere; the sample as a whole holds those more often.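 Testing used 96-well plates and a 48-hour single-concentration exposure. Example: -40 means 40% of the starting cells died.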 Values without a mark were called inactive. Active and inactive are the calls of the source. Rule for the calls: active = growth percent below 10; inactive = the rest.

System: MDA-MB-468 breast
Assay: NCI-60 one-dose screen, 48 h (100 = growth as untreated, 0 = no growth, -100 = all killed)
Details: 10 µM unless noted

Row | Structure (SMILES) | growth
1 | COc1ccc2c(c1)nc(N)c1c3cc(OC)c(OC)cc3cn21 | 2.7% (active)
2 | Cc1ccc(C2SCC(=O)N2Cc2ccccc2)cc1 (stereo not given) | 87.3%
3 | O=C(Nc1cccc2[nH]c(C(F)(F)F)nc12)c1cc(Cl)ccc1Cl | 15.1%
4 | COc1cc2c(cc1OC)C(Sc1ccc(Cl)cc1)c1c(nc(N)c(C#N)c1N)O2 (stereo not given) | -23.6% (active)
5 | O=C(Nc1cccc(Cl)c1)Nc1nc2ccc(-c3cccc4ccccc34)cc2s1 | 37.6%
6 | COc1cc(NCCCCCN=C(N)NC(N)=NC(C)C)c2ncccc2c1 | -63.5% (active)
7 | O=C(Nc1ccc(I)cc1F)c1cc(I)ccc1O | -13.2% (active)
8 | CCOc1cc(CNc2ccc(N3CCOCC3)c(C(=O)O)c2)ccc1OC | 94.7%
9 | COC(=O)CCOc1ccccc1 | 80%
10 | CCOc1cc(/C=N\NC(=O)C[N+](C)(C)C)ccc1O | 123%
11 | C[C@@H]1CCC2=C(CCC[C@]2(C)C(=O)O)[C@@]1(C)CCc1ccoc1 | 95.4%
12 | COc1ccc(-c2cc(NC(=O)Nc3ccc4ncsc4c3)no2)cc1 | 99.2%
13 | COc1ccc(/C=C/C(=O)Nc2cc(/C=C\c3cc(OC)c(OC)c(OC)c3)cc(OC)c2OC)cc1OC | 17.5%
14 | Nc1n[nH]c2cccc(C#Cc3cccc(C(=O)Nc4ccc(CN5CCOCC5)c(C(F)(F)F)c4)c3)c12 | 66%
15 | C/C(=N\O)C(=O)NCCCCCC(=O)Nc1ccccc1 | 114%
16 | CCCCCCCCCCCCN1CCCC(C)C1 (stereo not given) | 68.4%
17 | COc1cc(C2CC(c3ccc(Cl)cc3)=NN2C=O)ccc1OS(=O)(=O)c1ccc(C)cc1 (stereo not given) | 60.6%
18 | C=CC(=O)Nc1cccc(Oc2nccc(Nc3nnc(C4CC4)s3)n2)c1 | 102%
19 | CC(=O)c1cc(O)c2ccccc2c1O | 63.9%
20 | O=C1CC(=O)OC(c2ccc([N+](=O)[O-])cc2)O1 | -49.7% (active)

Row | Structure (SMILES) | growth
21 | CCc1cccc2c3c(sc12)C(c1ccc(F)cc1)C(C#N)=C(/N=C/c1ccc(Cl)cc1)O3 (stereo not given) | 31%
22 | C#CCOc1ccc(C2=NN(C)C3N=C(Cl)c4ncn(C)c4N23)cc1OCC#C (stereo not given) | 86.3%
23 | C[C@@H]1N=C(c2ccc3ccccc3n2)Nc2nc3ccccn3c2C1=O | 107%
24 | Cc1cc2nc(CN)[nH]c2cc1C | 103%
25 | O=C(Cc1ccc(F)c(Cl)c1)Nc1cc(C2(C(F)(F)F)CC2)nn1Cc1ccccc1 | 23.9%
26 | CCN(CC)CCNC(=O)n1cc(-c2ccncc2)c(-c2ccc(Cl)c(OC)c2)n1 | 88.3%
27 | O=C1c2cccnc2C(=O)c2c1c(C(=O)OCCCN1CCCCC1)c1ccccn21 | 31.6%
28 | O=c1c(-c2nc3ccccc3[nH]2)cc2ccccc2n1Cc1cn(Cc2ccccc2Cl)nn1 | 14.1%
29 | Cc1cc(N2CCCCC2)nc(N2CCN(CC(=O)Nc3ccc4c(ccn4Cc4ccccc4)c3)CC2)n1 | 37.6%
30 | COc1ccc(C(=O)c2sc3nc(-c4ccccc4OC)ccc3c2N)cc1OC | 66.9%
31 | CC(=O)Nc1c(C)cc(C)cc1C | 108%
32 | Cc1cccc(NC(=O)CSc2nc3ccccc3[nH]2)c1 | 104%
33 | CCOc1ccc2cc(-c3nn(CC4CCNCC4)c4ncnc(N)c34)ccc2c1 | 93.3% and 40.5%
34 | COc1cc2c(c(O)c1Cl)C(=O)c1c(O)cc(C[C@H](C)O)cc1[C@H]2[C@H]1c2cc(C[C@H](C)O)cc(O)c2C(=O)c2c1cc(OC)c(Cl)c2O | -14.6% (active)
35 | CCN(CC)c1ccc2cc(C(Nc3ccc(C)cc3)c3nnnn3C(C)(C)C)c(=O)oc2c1 (stereo not given) | 105%
36 | CCCCNC(=O)c1cc(NCc2cc(O)ccc2O)ccc1O | 93.6%
37 | COc1ccc(/C(C#N)=C2C=C/C(=N/O)c3ccccc3\2)cc1 | 37.1%
38 | CCCCCCN(CCCCCC)c1ccc(/C=C2/SC(=O)NC2=O)c(C)c1 | 80.6%
39 | CNCCCNc1nc2ccccc2c2c(=O)c3cc(OC)ccc3sc12 | 24.8%
40 | COc1ccc(C(=O)C(C)Br)cc1OC (stereo not given) | 77.6%
